In PubChem BioAssay:

How the values were obtained:
[1] = test system: Human papillomavirus type 1a protein E7 (residues 44-93); test: small molecules binding HPV E7 44-93 – biochemical, small-molecule microarray, residues 44-93, 635 nm fluorescence, primary screen (AID 1108); settings: fluorescence 635 nm, higher = more signal;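 also: E7 fragment applied at 1 µg/mL in TBST for 1 h at 4 C; score combines spot fluorescence with its signal to noise ratio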
[2] = hepatitis C replication reporter changes, two-sided – Huh7 cells, luciferase reporter, HCV replication inhibitor project, primary screen (AID 1109); settings: Huh7 HCV replicon luciferase reporter, 48 h; higher = more signal;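 also: huh7 hepatoma cells harbouring a luciferase neomycin HCV replicon reporter; luciferase luminescence as measure of HCV replicon replication; test concentration not given here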
[3] = target: Left-right determination factor 2 (Homo sapiens) (UniProt O00292); test: small molecules binding LEFTY2 protein – biochemical, small-molecule microarray, 635 nm fluorescence scan, primary screen (AID 1110); settings: higher = more signal
Left-right determination factor 2 (Homo sapiens), sequence (O00292 whole entry, looked up): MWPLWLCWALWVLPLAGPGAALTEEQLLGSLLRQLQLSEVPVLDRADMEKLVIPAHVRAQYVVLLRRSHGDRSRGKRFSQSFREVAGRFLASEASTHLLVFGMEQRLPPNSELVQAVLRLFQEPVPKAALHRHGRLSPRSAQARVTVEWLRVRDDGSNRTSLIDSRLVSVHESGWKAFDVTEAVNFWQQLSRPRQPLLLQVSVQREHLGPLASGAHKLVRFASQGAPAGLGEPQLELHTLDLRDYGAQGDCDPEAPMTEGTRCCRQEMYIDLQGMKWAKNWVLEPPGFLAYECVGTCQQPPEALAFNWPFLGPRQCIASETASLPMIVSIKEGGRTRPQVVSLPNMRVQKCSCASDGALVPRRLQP

[4] = target: Calmodulin-1 (Homo sapiens) (UniProt P0DP23); test: small molecules binding calmodulin-1 with EGTA – biochemical, small-molecule microarray, Cy5-labelled CALM1, profiling panel (AID 1111); settings: Cy5-CALM1 binding fluorescence, higher = more signal;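 also: labelled calmodulin applied in Tris saline Tween buffer holding calcium plus EGTA and DTT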
[5] = target: Calmodulin-1 (Homo sapiens) (UniProt P0DP23); test: small molecules binding Ca-loaded calmodulin-1 – biochemical, small-molecule microarray, Cy5-labelled CALM1, plus calcium, artefact control for SMM control-protein annotation, profiling panel (AID 1112); settings: Cy5-CALM1 binding fluorescence, higher = more signal;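 also: score merges spot fluorescence with signal to noise from triplicate slides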
[6] = probe aWnt5a binding to arrayed compounds – biochemical, biotinylated probe, 635/667 nm fluorescence, primary screen (AID 1113); settings: small-molecule microarray, higher = more signal;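 also: score merges 667 nm fluorescence intensity with signal-to-noise per printed feature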
[7] = probe aShh binding to arrayed compounds – biochemical, biotinylated probe, 635/667 nm fluorescence, primary screen (AID 1114); settings: small-molecule microarray, higher = more signal;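 also: probe is biotin-labelled aShh protein from a stem cell growth factor screen; measures binding of labelled protein to compounds printed on the slide; score merges feature fluorescence at 667 nm with signal-to-noise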
[8] = probe aNog binding to arrayed compounds – biochemical, biotinylated probe, 635/667 nm fluorescence, primary screen (AID 1115); settings: small-molecule microarray, higher = more signal;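 also: probe is biotinylated aNog protein used at 0.15 µg/mL for 1 h at 4 C; z-score combines 667 nm fluorescence of each spot with its signal to noise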
[9] = target: Torsin-1A-interacting protein 1 (Homo sapiens) (UniProt Q5JTV8); test: compound microarray binding of lysate hLAP1 – cell lysate, small-molecule microarray, COS7 lysate, 635/667 nm fluorescence, primary screen (AID 1116); settings: 635 nm fluorescence, higher = more signal
Torsin-1A-interacting protein 1 (Homo sapiens), sequence (Q5JTV8 whole entry, looked up): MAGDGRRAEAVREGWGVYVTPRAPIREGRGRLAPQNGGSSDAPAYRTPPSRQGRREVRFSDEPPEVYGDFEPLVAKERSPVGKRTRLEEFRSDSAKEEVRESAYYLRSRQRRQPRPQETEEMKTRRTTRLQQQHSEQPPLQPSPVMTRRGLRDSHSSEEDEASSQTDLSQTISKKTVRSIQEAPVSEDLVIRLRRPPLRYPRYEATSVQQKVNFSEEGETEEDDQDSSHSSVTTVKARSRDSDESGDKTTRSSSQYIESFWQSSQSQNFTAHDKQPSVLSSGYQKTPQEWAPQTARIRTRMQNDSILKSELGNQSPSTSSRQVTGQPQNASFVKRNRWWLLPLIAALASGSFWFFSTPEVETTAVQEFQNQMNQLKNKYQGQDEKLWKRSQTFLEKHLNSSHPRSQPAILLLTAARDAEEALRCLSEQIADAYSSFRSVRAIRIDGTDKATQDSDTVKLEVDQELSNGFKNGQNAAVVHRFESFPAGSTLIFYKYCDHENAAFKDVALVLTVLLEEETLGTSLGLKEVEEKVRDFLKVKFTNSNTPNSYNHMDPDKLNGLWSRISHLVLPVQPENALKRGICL

[10] = target: Alpha-bungarotoxin (Bungarus multicinctus) (UniProt P60615); test: compounds binding labelled alpha-BTX control protein – biochemical, small-molecule microarray, Alexa647 label, 635/667 nm fluorescence, artefact control for SMM control protein annotation, profiling panel (AID 1117); settings: alpha-BTX-A647 binding fluorescence, higher = more signal
Alpha-bungarotoxin (Bungarus multicinctus), sequence (P60615 whole entry, looked up): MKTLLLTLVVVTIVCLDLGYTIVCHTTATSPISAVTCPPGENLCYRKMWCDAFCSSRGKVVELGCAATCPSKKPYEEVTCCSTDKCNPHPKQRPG

Row | Compound | composite z-score [1] | z-score [2] | composite z-score [3] | composite z-score [4] | composite z-score [5] | composite z-score [6] | composite z-score [7] | composite z-score [8] | composite z-score [9] | composite z-score [10]
1 | CCCNC(=O)[C@@]1(Sc2ccc(C)cc2)CC(=O)N(Cc2ccccc2C(F)(F)F)[C@@H]1c1ccc(CO)cc1I | 1.38 | -1.91 | -0.0375 | -0.214 | -0.611 | -0.0519 | 0.0639 | 0.134 | 0.332 | 1.62
2 | O[C@@H](Cc1ccccc1)[C@@H](/C=C/C1CC1)NCc1cccc(Cl)c1 | -0.597 | -4.47 | -1.4 | -0.863 | -0.133 | -0.197 | -0.206 | -0.402 | -0.737 | -0.801
3 | C=CCC(OC(C)=O)[C@@H]1[C@@H](N(Cc2cc3ccccc3o2)C(=O)Cc2ccc(OC)cc2)c2cc(OCCCO)ccc2N1C(=O)c1ccc2ccccc2c1 (stereo not given in full) | 0.0806 | -0.359 | -0.0999 | -0.428 | 0.174 | -0.0754 | 0.0062 | -0.125 | 0.0296 | -0.396
4 | Cc1ccc(S[C@]2(C(=O)NCC(C)C)CC(=O)N(Cc3cc(C(F)(F)F)cc(C(F)(F)F)c3)[C@@H]2c2ccc(CO)cc2)cc1 | -0.716 | -0.297 | -0.419 | -0.909 | -0.468 | 0.168 | -0.153 | -0.468 | 0.489 | -0.0201
5 | COc1cc(CO)cc(I)c1O[C@H]1C=C(C(=O)NCCO)C[C@@H](NC[C@@H]2CCCO2)[C@@H]1O | 1.33 | -0.695 | 0.187 | -0.0113 | -0.732 | -0.096 | -0.304 | -0.267 | 1.13 | 0.693
6 | CCOC(=O)C1=CC[C@@H](c2ccc(C(F)(F)F)cc2)N(S(=O)(=O)c2ccc(C)cc2)[C@H]1c1ccccc1 | 0.277 | -1.1 | 0.221 | 2.08 | 0.55 | 0.201 | 0.109 | 1.43 | 1.51 | 1.56
7 | COc1ccc(-c2cc3c(c(Cc4ccccc4)n2)[Si](C(C)C)(C(C)C)OC3)cn1 | -0.864 | -0.421 | -0.0979 | -0.646 | 0.0817 | -0.13 | -0.0849 | -0.0855 | -0.0516 | -0.26
8 | COC(=O)[C@@]1(CCC(=O)OC(C)(C)C)N=C(c2ccc(OCCCO)cc2)O[C@H]1c1ccccc1 | 0.255 | -1.79 | -0.211 | 0.0108 | -0.181 | -0.0161 | 0.351 | 0.711 | 0.692 | 0.629
9 | CCCCCCCCCCC(O)C1C=CC2C(=O)NC(=O)C2N1Nc1ccc(Cl)cc1Cl (stereo not given) | 0.732 | -1.26 | -1.67 | 1.21 | 1.21 | -0.122 | -0.138 | 1.07 | 0.345 | -0.133
10 | [N-]=[N+]=Nc1ccccc1C[C@@]1(C(=O)N2CCCCC2)N=C(c2ccc(OCCCO)cc2)O[C@@H]1c1ccccc1N=[N+]=[N-] | 0.869 | -2.71 | -0.145 | 1.6 | 1.04 | 0.151 | 0.778 | 0.353 | 0.71 | 2.09
11 | C=CC[C@]1(C(N)=O)N=C(c2ccc(OCCCO)cc2)O[C@H]1c1ccccc1 | -0.434 | -0.31 | -0.524 | 0.27 | -0.665 | -0.0685 | 0.401 | 0.041 | 1.59 | 0.947
12 | COCCCNC(=O)[C@]1(Cc2ccccc2)N=C(c2ccc(OCCCO)cc2)O[C@@H]1c1ccccc1CN=[N+]=[N-] | 0.128 | -2.18 | -0.254 | 1.02 | 0.562 | 0.116 | 0.585 | 0.918 | 2.48 | 0.315
13 | CC[C@@H]1C=C(C(=O)O)[C@H](c2ccc(C)cc2)N1S(=O)(=O)c1ccc(C)cc1 | 0.878 | -0.315 | -0.925 | 0.846 | 0.515 | -0.096 | 0.0048 | -0.126 | 0.24 | 0.671
